What all share (assay): NCI-60 one-dose screen, 48 h (100 = growth as untreated, 0 = no growth, -100 = all killed)
What all share (details): 10 µM

In test [1] the test system is HCT-15 colon.
In test [2] the test system is HT29 colon.
Test [3] relates to SNB-75 CNS.
Test [4] has as its system SNB-19 CNS.
For test [5], the system named is U251 CNS.
In test [6] the test system is PC-3 prostate.
For test [7], the system named is SK-MEL-5 melanoma.
Test [8] deals with UACC-62 melanoma.
Test [9] has as its system LOX IMVI melanoma.
The test system of test [10] is SK-MEL-28 melanoma.

Compounds without any hit were thinned out: in the full panel of roughly 83,000, 20% have a hit.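 Values shown are percent growth following 48 h exposure of cells in 96-well plates to a single concentration of compound; below 10 was considered active.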 A number with no mark means an inactive call. Active and inactive are the calls of the source.

In the case of `NC1CCC(Nc2nc(NCc3ccc(-c4ccccc4O)nc3)c3ncn(C4CCCC4)c3n2)CC1` (stereo not given), the growth in [1] was -4.18% (active); in test [2], -22.5% (active); in test [3], -70.1% (active); in test [4], 8.53% (active); in test [5] it was -23% (active); in [6], -3.87% (active). The growth in test [7] was -94.1% (active); in test [8] it was -55% (active); in test [9] it was -82.8% (active); in test [10], -58.9% (active).

Take `COc1cccc2c1C(=O)c1c(O)c3c(c(O)c1C2=O)C[C@@](O)(C(=O)COC(=O)c1ccccc1)C[C@@H]3OC1CC(N)C(O)C(C)O1` (stereo not given in full): the growth in test [1] is -72% (active); in [2], -95.1% (active); in test [3], -84.3% (active); in test [4] it was -75.4% (active); in [5], -95.4% (active); in test [6], -95.6% (active). Besides, the growth in test [7] is -97.2% (active); in [8], -97% (active); in [9] it was -87.1% (active); in test [10], -88.9% (active).

For `Nc1nc(SCC#CCCl)c2[nH]cnc2n1`, the growth in test [1] is 45.1%; in test [2], 53.9%; in test [3], 63%; in test [4], 57.1%; in [5] it was 43.8%; in [6] it was 62.6%. For the same compound, the growth was 29.5% in test [7], 44% in [8], 27.8% in test [9] and 72.8% in [10].

Turning to `CC(C)C[C@H](NC(=O)Cn1ccc(Nc2ccccc2)cc1=O)B(O)O`, the growth was 72.1% in test [1]; 1.28% (active) in [2]; 79.9% in test [3]; 68% in test [4]; 65.9% in test [5]; 58.9% in test [6]. The growth in [7] was 2.17% (active); in test [8] it was 25%; in [9], 3.14% (active); in test [10] it was 10.6%.

Take `CCc1ccc(Nc2cc(C)nc3nc(C)nn23)cc1`: the growth in [1] is -3.95% (active); in test [2] it was -76.3% (active); in [3], 29.6%; in [4] it was 15.4%; in test [5], -98.9% (active); in [6], 1.4% (active). Also, the growth in test [7] is -97.8% (active); in [8] it was -99.1% (active); in test [9], -98.2% (active); in test [10], -98% (active).

In the case of `Clc1cc(Cl)c(Cl)c(-c2nc(-c3cccnc3)cs2)c1`, the growth in [1] is 87.1%; in test [2], 46.3%; in test [3], 91.7%; in test [4], 103%; in test [5], 88.7%; in test [6], 88.5%. Further, the growth is 93.9% in test [7], 77.5% in test [8], 64.4% in [9] and 72.2% in [10].

Take `CCCCCCCCCCCCCC[n+]1ccc(C)cc1`: the growth in test [1] is 47%; in test [2] it was -9.48% (active); in test [3] it was -23.9% (active); in test [4], -50.2% (active); in test [5], -78.5% (active); in [6] it was -37% (active). Also, the growth in test [7] was -96.3% (active); in test [8], -71.5% (active); in test [9], -94.4% (active); in test [10], -20.4% (active).

As for `Oc1cc(O)c(Br)cc1Br`, the growth in [1] was 101%; in [2], 98.1%; in test [3], 95.7%; in test [4], 102%; in [5] it was 99.7%; in [6], 87.9%. For the same compound, the growth in [7] is 97.7%; in test [8], 101%; in test [9], 94%; in test [10], 111%.

Take `CCCc1ccnc(NS(=O)(=O)c2ccc(N)cc2)n1`: the growth was 105% in [1]; 72.9% in test [2]; 88.2% in [3]; 76.6% in test [4]; 54.6% in test [5]; 60.7% in test [6]. Besides, the growth was 84.3% in [7], 85.7% in test [8], 82.9% in test [9] and 78.9% in test [10].

For the origin of these results see PubChem BioAssay (NCI).
